{
  "source": "PubChem BioAssay AID1259343",
  "about": "(VanderVen Lab, College of Veterinary Medicine, Cornell …, 2017)",
  "note": "The campaign covered roughly 6,200 compounds. About 2,900 (47%) were called active. So high a share suggests a set chosen from earlier hits. The list shows a part of the results. Unmarked numbers belong to inactive results. Cut-off read from the data, not from the text of the source: active = inhibition above about 50%; inactive = the rest.",
  "data": [
    {"test": "Mycobacterium tuberculosis growth inhibition, primary screen (AID 1259343)", "settings": "inhibition: at 10 µM, stronger effect = higher value; outcome: 10 uM", "values": [
      {"smiles": "Cc1cnc(NC(=O)CCc2nc(C(C)(C)C)no2)s1", "inhibition": "-2.31%"},
      {"smiles": "Oc1cc(-c2cccc3c2Sc2ccccc2S3)cc2c1OCCNC2", "inhibition": "22%"},
      {"smiles": "COc1ccc(C(=O)COC(=O)c2ccccc2[N+](=O)[O-])cc1OC", "inhibition": "-15.5%"},
      {"smiles": "CCCC(C)(C)NC(=O)c1nnn(-c2ccc(F)cc2)c1C", "inhibition": "16.4%"},
      {"smiles": "CN(C)CCCNc1cc(C(C)(C)C)nc2c(-c3ccccc3)cnn12", "inhibition": "74% (active)"},
      {"smiles": "C=CCn1c(SCCC#N)nc2sc3c(c2c1=O)CCCC3", "inhibition": "80.7% (active)"},
      {"smiles": "O=S(=O)(Nc1cc(Cl)ccc1-n1cncn1)c1ccc(F)cc1", "inhibition": "66% (active)"},
      {"smiles": "COc1ccccc1OC(C)c1nc(Cc2cccc(C(F)(F)F)c2)no1", "note": "(configuration not stated)", "inhibition": "36.2%"},
      {"smiles": "CCc1nnc(N/N=C\\c2cc(Cl)c(OCc3ccccc3F)c(OC)c2)n1N", "inhibition": "51.4% (active)"},
      {"smiles": "COc1cccc(C=NNC(=O)c2cc(-c3ccc(Cl)s3)[nH]n2)c1", "inhibition": "68% (active)"},
      {"smiles": "Brc1ccc2cc(Oc3ncccn3)ccc2c1", "inhibition": "5.33%"},
      {"smiles": "Cc1nnc(NC(=O)c2ccc(S(=O)(=O)Nc3cccc(C(F)(F)F)c3)o2)s1", "inhibition": "66.4% (active)"},
      {"smiles": "CCc1c(C)nc(-n2nc(C)cc2NC(=O)c2ccccc2[N+](=O)[O-])[nH]c1=O", "inhibition": "81.9% (active)"},
      {"smiles": "O=C(Nc1ccccc1-c1cn2c(CN3CCNCC3)csc2n1)c1cnc2ccccc2n1", "inhibition": "74.8% (active)"},
      {"smiles": "O=C(Nc1ccc(Cl)cc1)c1c(Cl)nsc1Cl", "inhibition": "68.1% (active)"},
      {"smiles": "CC1(C)CC[C@@]2(C(=O)O)C(C1)C1=CCC3[C@@]4(C)CC[C@H](O)C(C)(C)C4CC[C@@]3(C)[C@]1(C)C[C@@H]2O", "note": "(some centres not stated)", "inhibition": "69.3% (active)"},
      {"smiles": "Cn1c(=O)c2c(ncn2CCOC(=O)c2cc(=O)[nH]c3ccccc23)n(C)c1=O", "inhibition": "-7.86%"},
      {"smiles": "Nc1ncc(Cc2cc(Cl)ccc2Cl)s1", "inhibition": "-17.2%"},
      {"smiles": "Cc1ccc2nc(-c3ccc(NS(C)(=O)=O)cc3)sc2c1", "inhibition": "29.5%"},
      {"smiles": "O=C1CSC2=NCN(c3ccc(I)cc3)CN12", "inhibition": "63.4% (active)"},
      {"smiles": "CCOC(=O)C1(Cc2cccc(Cl)c2)CCCN(C(=O)CCC(F)(F)F)C1", "note": "(configuration not stated)", "inhibition": "-43.9%"},
      {"smiles": "N#CC(C#N)=Cc1ccc(-c2ccc(SC(F)F)cc2)o1", "inhibition": "-10.2%"},
      {"smiles": "COc1ccccc1CC(=O)N1CCC(n2nc(-c3ccccc3)cc2-c2ccccc2)CC1", "inhibition": "59.7% (active)"},
      {"smiles": "CNc1snc(C)c1C(=O)NCc1ccc2c(c1)CCC2", "inhibition": "39.8%"},
      {"smiles": "O=C(NCc1ccc(Cl)cc1)c1cncn1-c1ccc(-c2ccc(F)c(F)c2)cc1", "inhibition": "-2.19%"},
      {"smiles": "CCCCOc1cccc2c1CCN(CC)C2=O", "inhibition": "-1.17%"},
      {"smiles": "CCCCOc1ccc(C(=O)Nc2cc(C)nn2-c2nc(C)cc(=O)[nH]2)cc1", "inhibition": "101% (active)"},
      {"smiles": "O=C(Cc1cc(-c2cc3ccccc3o2)on1)NCCc1ccccc1", "inhibition": "6.56%"},
      {"smiles": "CCN(CC)c1ccc(/C=C2\\SC(=S)N(Cc3ccccc3)C2=O)c(O)c1", "inhibition": "-15.2%"},
      {"smiles": "CC(Cc1cnccn1)NC(=O)CCc1nnc(CCC2CCCCC2)o1", "note": "(configuration not stated)", "inhibition": "33.8%"},
      {"smiles": "CC(C)c1cc(=O)n2[nH]cc(-c3ccccc3)c2n1", "inhibition": "-1.37%"},
      {"smiles": "COc1ccc2c(=O)c3c(oc2c1)C(=O)N(c1nccs1)C3c1ccccc1", "note": "(configuration not stated)", "inhibition": "11.9%"},
      {"smiles": "CC(C)COc1ccc(NC(=O)c2nn(C)c(=O)c3ccccc23)cc1Cl", "inhibition": "24.1%"},
      {"smiles": "O=S(=O)(Nc1ccc2ccccc2c1)c1ccc(F)c(F)c1F", "inhibition": "84.5% (active)"},
      {"smiles": "Cc1csc(C(C#N)=Cc2cccc(O)c2)n1", "inhibition": "88.7% (active)"},
      {"smiles": "S=c1nc(-c2ccc(Br)cc2)[nH][nH]1", "inhibition": "-31.4%"},
      {"smiles": "Cc1ccc(-c2c(C)nn3c(NCC(C)C)cc(C)nc23)cc1", "inhibition": "47.5%"},
      {"smiles": "CCOc1ccc(OCCOc2ccc([N+](=O)[O-])cc2)cc1", "inhibition": "26.5%"},
      {"smiles": "O=C(Nc1cccc([N+](=O)[O-])c1)C1COc2ccccc2O1", "note": "(configuration not stated)", "inhibition": "97.2% (active)"},
      {"smiles": "CC(Nc1nc(-c2cccs2)nc2cc(Cl)ccc12)c1ccccc1", "note": "(configuration not stated)", "inhibition": "3.37%"},
      {"smiles": "O=C(c1cccs1)C1CCCN(Cc2nc(COc3ccccc3)no2)C1", "note": "(configuration not stated)", "inhibition": "83.9% (active)"},
      {"smiles": "Cc1ccc(Cn2ncc3c(Nc4ccc(C)cc4)ncnc32)cc1", "inhibition": "35.1%"},
      {"smiles": "CN(Cc1cnn(-c2ccc(F)cc2)c1)Cc1nc(CC2CC2)no1", "inhibition": "23%"},
      {"smiles": "O=C(Cn1ncc(Cl)c(Cl)c1=O)c1ccc2c(c1)CCC2", "inhibition": "82.8% (active)"},
      {"smiles": "CN=c1scc(-c2ccco2)n1N=Cc1sccc1C", "inhibition": "42.1%"},
      {"smiles": "Cn1nnc2c(Nc3ccc(OC(F)F)cc3)ncnc21", "inhibition": "72% (active)"},
      {"smiles": "Cc1ccc(-c2csc(-c3ccc(O)cc3)n2)s1", "inhibition": "11.1%"},
      {"smiles": "Cc1cc(CSc2nnc(-c3ccc(C(C)(C)C)cc3)o2)no1", "inhibition": "85.8% (active)"},
      {"smiles": "COC(=O)c1nnn(-c2ccc(C)c(C)c2)c1C(=O)OC", "inhibition": "82.4% (active)"},
      {"smiles": "CCCC(C)NC(=O)Cn1cnc2cc(F)ccc2c1=O", "note": "(configuration not stated)", "inhibition": "86.9% (active)"},
      {"smiles": "O=C1[C@H]2C(c3ccccc3)=NN(c3ccccc3)[C@H]2C(=O)N1c1ccccc1", "inhibition": "73% (active)"},
      {"smiles": "O=C1NC(=S)SC1=Cc1cc(O)c(O)c(Cl)c1", "inhibition": "88.3% (active)"},
      {"smiles": "O=C(c1cc(COc2ccc3c(c2)CCCC3)on1)N1CCC(c2ccncc2)CC1", "inhibition": "36.6%"},
      {"smiles": "CC(=NN=c1sc2ccccc2n1C)c1ccccc1Br", "inhibition": "11.9%"},
      {"smiles": "COc1ccc(C2C(C(=O)c3ccccc3)C(O)(C(F)(F)F)N(C)C(=O)N2C)cc1", "note": "(configuration not stated)", "inhibition": "-22.5%"},
      {"smiles": "CCCCNC(=O)c1cc2sc3ccccc3c2s1", "inhibition": "101% (active)"},
      {"smiles": "COc1ccc(C2NC(=O)NC(C)=C2C(=O)OCc2ccccc2)c(OC)c1", "note": "(configuration not stated)", "inhibition": "-11.8%"},
      {"smiles": "Cc1cc(=O)[nH]c(-n2nc(-c3cccs3)cc2NC(=O)COc2ccccc2F)n1", "inhibition": "-30.7%"},
      {"smiles": "CCCc1cc(=O)[nH]c(-n2nc(C)cc2NC(=O)Cc2ccccc2)n1", "inhibition": "99.9% (active)"},
      {"smiles": "O=C(Nc1ccccc1)c1cc(C2CCCN(C(=O)C/C=C/c3ccccc3)C2)on1", "note": "(configuration not stated)", "inhibition": "43%"},
      {"smiles": "CC(NC(=O)c1cc(C2CC2)on1)c1cc(Cl)ccc1Cl", "note": "(configuration not stated)", "inhibition": "56.5% (active)"},
      {"smiles": "CC(C)(C)NC(=O)[C@H]1CC[C@H]2[C@@H]3CC[C@H]4NC(=O)C=C[C@]4(C)[C@H]3CC[C@]12C", "inhibition": "86.4% (active)"}
    ]}
  ]
}
